In the supplement of paper PMC13380429 one finds morphology score and SARS-CoV-2 infection rate data, which are given here for 29 compounds.

Test [1] concerns Vero E6 infected with SARS-CoV-2. Put plainly: morphology score (similarity to uninfected cells); higher = more like uninfected cells. As to conditions: 24 h.
The test system is the same in test [2]. Put plainly: SARS-CoV-2 infection rate relative to infected DMSO; higher = more infection, active = 60 or less. As to conditions: 24 h.

`NC[C@H]1CC[C@H](C(=O)O)CC1` [tranexamic-acid] (10 µM) had a morphology score in test [1] of 0.0762. Further, the SARS-CoV-2 infection rate in test [2] was 108% (inactive).
In test [1], `NC(=O)CN1Cc2ccccc2OC1=O` [caroxazone] (10 µM) showed a morphology score of 0.0974. For the same compound, the SARS-CoV-2 infection rate in test [2] is 100% (inactive).
On the same counts, the results for `C[C@H]1[C@H](C)CC[C@]2(C(=O)O)CC[C@]3(C)C(=CC[C@@H]4[C@@]5(C)C[C@@H](O)[C@H](O)[C@@](C)(CO)[C@@H]5CC[C@]43C)[C@H]12` [asiatic-acid] (10 µM) are -0.135 and 108% (inactive).
In test [1], `CCCCCCCCCCCCCCCCCC(=O)OCC(O)CO` (stereo not drawn) [monostearin] (10 µM) gave a morphology score of -0.0152. Moreover, the SARS-CoV-2 infection rate in test [2] is 108% (inactive).
Regarding `C[N+]1(C)[C@@H]2C[C@@H](OC(=O)[C@H](CO)c3ccccc3)C[C@H]1[C@@H]1O[C@@H]12` [methscopolamine] (10 µM), in test [1], the morphology score was -0.0273. For the same compound, the SARS-CoV-2 infection rate in test [2] was 96% (inactive).
The corresponding values for `CC(=C(CCO)SSCC1CCCO1)N(C=O)Cc1cnc(C)nc1N` (stereo in doubt) [fursultiamine] (10 µM) are 0.0723 and 110% (inactive).
On the same counts, the results for `C[C@H]1O[C@@H](O[C@H]2[C@@H](O)C[C@H](O[C@H]3[C@@H](O)C[C@H](O[C@H]4CC[C@@]5(C)[C@H](CC[C@@H]6[C@@H]5C[C@@H](O)[C@]5(C)[C@@H](C7=CC(=O)OC7)CC[C@]65O)C4)O[C@@H]3C)O[C@@H]2C)C[C@H](O)[C@@H]1O` [digoxin] (0.833333 µM) are -0.256 and 98% (inactive).
For the compound `CCCNC(=O)N1N=C(c2ccc(N)cc2)c2cc3c(cc2C1C)OCO3` (stereo not drawn) (10 µM), the morphology score in test [1] came to 0.256. Moreover, the SARS-CoV-2 infection rate in test [2] was 96.5% (inactive).
In the case of `N=C(N)NC(=O)c1cnccn1` [pyrazinoylguanidine] (10 µM), the morphology score in test [1] worked out at 0.0685. Further, in test [2], the SARS-CoV-2 infection rate is 108% (inactive).
The corresponding values for `CCCn1c(=O)c(C)cn2nc(N)nc12` (10 µM) are 0.276 and 96.5% (inactive).
The corresponding values for `CCC(C)(CN(C)C)OC(=O)c1ccccc1` (stereo not drawn) [amyleine] (10 µM) are -0.104 and 120% (inactive).
With `Cc1ncc(C[n+]2csc(CCOP(=O)(O)OP(=O)(O)O)c2C)c(N)n1` [thiamine-pyrophosphate] (10 µM), the morphology score in test [1] was determined as 0.112. The SARS-CoV-2 infection rate in test [2] is 105% (inactive).
On the same counts, the results for `Cc1ccc(NC2=NCCN2)c(Cl)c1` [tolonidine] (10 µM) are -0.0217 and 98.5% (inactive).
The corresponding values for `Cn1nccc1Nc1nccc(-c2ccn([C@H](CO)c3ccc(Cl)c(F)c3)c(=O)c2)n1` (0.833333 µM) are 0.0519 and 106% (inactive).
Take `CCC[C@H](N[C@@H](C)C(=O)N1[C@H](C(=O)O)C[C@@H]2CCCC[C@@H]21)C(=O)OCC` [perindopril] (10 µM): the morphology score in test [1] is 0.104. Further, the SARS-CoV-2 infection rate in test [2] is 95% (inactive).
On the same counts, the results for `NC[C@H]1O[C@H](O[C@H]2[C@H](O[C@@H]3O[C@H](CO)[C@@H](O)[C@H]3O)[C@@H](O)[C@H](N)C[C@@H]2N)[C@H](N)[C@@H](O)[C@@H]1O` [ribostamycin-sulfate] (10 µM) are 0.199 and 105% (inactive).
On the same counts, the results for `CCCC(=O)N1CCCN(c2nc(N)c3cc(OC)c(OC)cc3n2)CC1` [bunazosin] (10 µM) are 0.0754 and 108% (inactive).
In test [1], `COc1cc(C(=O)NCc2ccc(OCCN(C)C)cc2)cc(OC)c1OC` [trimethobenzamide] (10 µM) returned a morphology score of 0.00196. In test [2], the SARS-CoV-2 infection rate was 110% (inactive).
The compound `O=C1NC(=O)C(c2ccccc2)(c2ccccc2)N1` [phenytoin] (10 µM) came in with a morphology score in test [1] of 0.168. Also, the SARS-CoV-2 infection rate in test [2] was 97% (inactive).
On the same counts, the results for `CCOc1c2c(c(OCC)c3ccccc13)C(=O)N(c1ccc(CC(=O)NS(=O)(=O)c3ccccc3)cc1)C2` (10 µM) are 0.117 and 104% (inactive).
The corresponding values for `CCCCCCCCCCCCCCCCO` [1-hexadecanol] (10 µM) are -0.278 and 110% (inactive).
Turning to `CC(C)(C)N1CCC(c2ccccc2)(c2ccccc2)CC1` [budipine] (10 µM), the morphology score in test [1] was determined as 0.395. Besides, the SARS-CoV-2 infection rate in test [2] is 76.5% (inactive).
The corresponding values for `O=C(O)c1ccc(S(=O)(=O)N(Cl)Cl)cc1` [halazone] (10 µM) are 0.13 and 95% (inactive).
In test [1], `COc1cccc(-c2ccc([C@@H](Oc3cc(-c4ccc(C[C@H](N)C(=O)O)cc4)nc(N)n3)C(F)(F)F)cc2)c1` (10 µM) yielded a morphology score of 0.0975. Further, the SARS-CoV-2 infection rate in test [2] is 102% (inactive).
In test [1], `CCNCCCNCCCCNCCCNCC` (0.833333 µM) gave a morphology score of 0.312. In addition, in test [2], the SARS-CoV-2 infection rate is 80.5% (inactive).
On the same counts, the results for `Oc1cccc(Nc2ccc(Nc3cccc(O)c3)nn2)c1` [beta-amyloid-synthesis-inhibitor] (10 µM) are 0.0822 and 104% (inactive).
On the same counts, the results for `CCCCc1nc2cc(/C=C/C(=O)NO)ccc2n1CCN(CC)CC` (10 µM) are -0.146 and 109% (inactive).
Consider `N=C(N)SCCc1ccc(OCc2ccc([N+](=O)[O-])cc2)cc1` (10 µM), for which, in test [1], the morphology score turned out to be 0.268. Moreover, the SARS-CoV-2 infection rate in test [2] was 85.5% (inactive).
The corresponding values for `CCOC(=O)c1ccc(C#Cc2ccc3c(c2)C(C)(C)CCS3)nc1` [tazarotene] (10 µM) are -0.0471 and 93% (inactive).
